Unmarked numbers belong to inactive results. Calls of active or inactive are those of the source. Rule as the data show it: active = remaining activity below about 50%; inactive = the rest.
biological target: Phospholipase D1 (Homo sapiens) (UniProt Q13393); experiment: cellular phospholipase D1 activity inhibition – Calu-1 cells, single concentration (AID 602144); settings: cellular PLD1 activity, active compounds read low;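 also: tested at 200 nM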
Sequence (Q13393 whole entry, looked up): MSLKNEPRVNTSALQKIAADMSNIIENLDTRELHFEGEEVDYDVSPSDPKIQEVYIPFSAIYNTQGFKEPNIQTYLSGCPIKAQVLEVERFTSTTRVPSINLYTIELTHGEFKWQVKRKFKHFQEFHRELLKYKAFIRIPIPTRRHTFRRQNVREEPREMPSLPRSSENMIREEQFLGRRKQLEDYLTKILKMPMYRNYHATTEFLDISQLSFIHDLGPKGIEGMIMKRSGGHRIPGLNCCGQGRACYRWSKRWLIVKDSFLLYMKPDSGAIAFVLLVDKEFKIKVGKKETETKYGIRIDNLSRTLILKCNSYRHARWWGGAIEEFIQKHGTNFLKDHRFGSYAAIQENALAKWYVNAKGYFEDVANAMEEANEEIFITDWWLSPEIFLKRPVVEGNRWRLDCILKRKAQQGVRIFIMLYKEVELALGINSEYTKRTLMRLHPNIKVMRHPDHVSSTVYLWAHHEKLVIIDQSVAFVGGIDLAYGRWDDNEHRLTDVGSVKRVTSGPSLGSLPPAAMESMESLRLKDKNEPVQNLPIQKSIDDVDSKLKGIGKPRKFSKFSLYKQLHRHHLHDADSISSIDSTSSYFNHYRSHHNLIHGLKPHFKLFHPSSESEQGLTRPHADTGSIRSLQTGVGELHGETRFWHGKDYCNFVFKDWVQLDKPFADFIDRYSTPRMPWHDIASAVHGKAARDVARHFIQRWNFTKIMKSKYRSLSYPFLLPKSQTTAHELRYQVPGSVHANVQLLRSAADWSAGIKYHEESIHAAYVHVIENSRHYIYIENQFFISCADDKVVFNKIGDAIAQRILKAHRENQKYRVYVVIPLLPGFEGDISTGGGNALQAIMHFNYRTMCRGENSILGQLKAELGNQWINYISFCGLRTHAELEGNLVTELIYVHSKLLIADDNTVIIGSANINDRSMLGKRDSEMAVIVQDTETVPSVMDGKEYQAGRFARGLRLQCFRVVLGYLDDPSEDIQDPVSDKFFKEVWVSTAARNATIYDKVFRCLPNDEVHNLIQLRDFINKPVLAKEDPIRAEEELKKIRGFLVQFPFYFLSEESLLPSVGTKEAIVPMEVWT
Sequence (Q13393 whole entry, looked up): as above

Row | SMILES | remaining activity
1 | CN1CCC2(CCN(CCNC(=O)[C@H]3C[C@@H]3c3ccccc3)CC2)C1=O | 107%
2 | Nc1cccc(Cl)c1C(=O)NCCN1CCC(n2c(=O)[nH]c3ccccc32)CC1 | 89.2%
3 | O=C(NCCN1CCC(n2c(=O)[nH]c3ccccc32)CC1)c1cc([N+](=O)[O-])cc([N+](=O)[O-])c1 | 50% (active)
4 | O=C1c2ccccc2C(=O)N1CCCNCc1ccccn1 | 175%
5 | O=C(c1ccc2ccccc2c1)N1CCC2(CC1)C(=O)NCN2c1ccccc1 | 113%
6 | O=C(NCCN1CCC(n2c(=O)[nH]c3ccccc32)CC1)Nc1cccc(F)c1 | 20.1% (active)
7 | O=C1Cc2cc(CCN3CCN(c4nsc5ccccc45)CC3)c(Cl)cc2N1 | 75.1%
8 | O=C(CCCN1CCC(O)(c2ccc(Cl)cc2)CC1)c1ccc(F)cc1 | 80.1%
9 | Cc1ccccc1NC(=S)NCCN1CCC(n2c(=O)[nH]c3ccccc32)CC1 | 173%
10 | Cc1ccc(C(=O)N[C@@H](C)CN2CCC(n3c(=O)[nH]c4cc(Cl)ccc43)CC2)cc1 | 12.1% (active)
11 | C[C@H](CN1CCC2(CC1)CNc1ccccc12)NC(=O)c1ccc2ccccc2c1 | 34.6% (active)
12 | Cn1c(C(=O)NCCN2CCN(c3ccncc3)CC2)cc2ccccc21 | 188%
13 | O=C(NCCN1CC=C(n2c(=O)[nH]c3ccccc32)CC1)[C@H]1C[C@@H]1c1ccccc1 | 85.3%
14 | CN(C)c1cccc2c(S(=O)(=O)NCCN3CCC(n4c(=O)[nH]c5ccccc54)CC3)cccc12 | 127%
15 | O=C(NCCN1CCC2(CC1)CNc1ccccc12)C1CC1c1ccccc1 (stereo not given) | 113%
16 | O=C(NCCN1CCN(c2ccncc2)CC1)c1cc2cc(F)ccc2[nH]1 | 162%
17 | O=C1c2ccccc2C(=O)N1CCCN1CCC(n2c(=O)[nH]c3cc(Cl)ccc32)CC1 | 67.5%
18 | O=C(NCCN1CCC(n2c(=O)[nH]c3ccccc32)CC1)c1cscn1 | 16.7% (active)
19 | Cn1c(=O)n(C2CCN(CCNC(=O)c3ccc(F)cc3)CC2)c2ccccc21 | 84.4%
20 | Cn1c(C2CCN(CC3(N)CCCC3)CC2)nc2ccccc21 (tested in a mixture with another compound) | 95%

Row | SMILES | remaining activity
21 | COc1cccc(N2CCN(CCNC(=O)c3ccc4ccccc4c3)CC2)c1 | 77.7%
22 | O=C(NCCN1CCN(c2ncccn2)CC1)c1ccc2ccccc2c1 | 118%
23 | C=CCCCCCCCCC(=O)NCCN1CCC(n2c(=O)[nH]c3ccccc32)CC1 | 81.3%
24 | Cc1ccc(C(=O)N[C@@H](C)CN2CCC(n3c(=O)[nH]c4c(F)cccc43)CC2)cc1 | 40.7% (active)
25 | COc1cccc(N2CCN(CCNC(=O)c3ccc(C)cc3)CC2)c1 | 84.8%
26 | O=C(NCCN1CCC(n2c(=O)[nH]c3cc(I)ccc32)CC1)C1CC1c1ccccc1 (stereo not given) | 16.1% (active)
27 | O=C1c2ccccc2C(=O)N1CCCNc1ccc2ccccc2c1 | 145%
28 | O=C(NCCN1CCC(n2c(=O)[nH]c3ccccc32)CC1)c1cccc(Cl)n1 | 37.8% (active)
29 | O=C(NCCN1CCN(c2ccncc2)CC1)c1c2ccccc2cc2ccccc12 | 183%
30 | Cc1ccc(C(=O)NCCN2CCN(c3ncccn3)CC2)cc1 | 84.2%
31 | Cc1ccc(NC(=S)NCCN2CCC(n3c(=O)[nH]c4ccccc43)CC2)cc1 | 152%
32 | O=C(NCCN1CCC(n2c(=O)[nH]c3cc(Cl)ccc32)CC1)c1ccc(Cl)cc1 | 7.16% (active)
33 | O=c1[nH]c2ccccc2n1C1CCN(CCNS(=O)(=O)c2ccccc2C(F)(F)F)CC1 | 94.8%
34 | O=C(NCCN1CCN(c2ccccn2)CC1)c1ccc(C(F)(F)F)cc1 | 152%
35 | C[C@@H](CN1CCC2(CC1)CCN(C)C2=O)NC(=O)c1cnc2ccccc2c1 | 127%
36 | O=c1[nH]c2ccccc2n1C1CCN(CCNS(=O)(=O)c2ccccc2[N+](=O)[O-])CC1 | 132%
37 | CS(=O)(=O)N1CC2(CCN(CCNC(=O)c3ccc4ccccc4c3)CC2)c2ccccc21 | 136%
38 | CC(C)[C@@H](CN1CCC(n2c(=O)[nH]c3ccccc32)CC1)NC(=O)c1ccc2ccccc2c1 | 84.6%
39 | O=C(NCCN1CCC(n2c(=O)[nH]c3ccccc32)CC1)C(c1ccccc1)(c1ccccc1)c1ccccc1 | 99%
40 | O=C(NCCN1CCC(n2c(=O)[nH]c3ccccc32)CC1)c1ncccn1 | 120%

— PubChem BioAssay AID602144 (Vanderbilt Specialized Chemistry Center, 2011)
